GDH-TPI counter-1: counter-screen for M. tuberculosis FBA inhibitors: GDH-TPI coupled enzymes; GDH-TPI coupled enzyme counterscreen, NADH absorbance; inhibition, % at 4.8 µM; 360,000 tested, 1.2% active; AID 588335; in the data active = inhibition above about 30%;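 note: 0% = DMSO wells and 100% = wells lacking the enzyme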
FBA Mtb inh: Mtb fructose-bisphosphate aldolase inhibition; inhibition, % at 1 µM; purified M. tuberculosis FBA, fluorescence read-out; AID 588726; P9WQA3; 360,000 tested, 2.3% active;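 note: 0% = vehicle and 100% = reference inhibitor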
Target sequence (P9WQA3 whole entry, looked up): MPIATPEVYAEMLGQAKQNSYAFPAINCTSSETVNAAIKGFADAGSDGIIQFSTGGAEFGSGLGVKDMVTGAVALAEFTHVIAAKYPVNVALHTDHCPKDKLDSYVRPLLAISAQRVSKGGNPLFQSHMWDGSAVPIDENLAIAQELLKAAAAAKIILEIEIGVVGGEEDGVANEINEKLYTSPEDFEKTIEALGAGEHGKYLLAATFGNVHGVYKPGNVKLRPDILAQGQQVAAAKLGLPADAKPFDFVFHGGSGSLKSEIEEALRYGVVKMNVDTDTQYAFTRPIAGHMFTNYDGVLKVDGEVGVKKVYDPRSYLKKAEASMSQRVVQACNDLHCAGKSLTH
FadD28 FP inh: M. tuberculosis FadD28 bisubstrate binding inhibition; 360,000 tested, 0.22% active; inhibition, % at 12.5 µM; FadD28 bisubstrate probe binding, fluorescence polarization; in the data active = inhibition above about 8.5%, passing the limit was not always enough
Mtb hypoxia rep: Mtb hypoxia fluorescent reporter inhibition. AID 1159583. fluorescence inhibition, % (no concentration beside the values). M. tuberculosis hypoxia-regulated fluorescent reporter, fluorescence. 300,000 tested, 0.1% active; in the data active = fluorescence inhibition mostly above about 23%, no sharp cut-off; inactive = mostly below about 17%
Mtb BioA inh: BioA (M. tuberculosis) enzyme inhibition; purified M. tuberculosis BioA enzyme, plate reader; inhibition, % at 9.99 µM; 360,000 tested, 0.096% active; AID 602481; in the data active = inhibition above about 40%
Mtb FBA inh conf: Mtb FBA inhibition, confirmed; shares compounds with FBA Mtb inh; purified M. tuberculosis FBA, fluorescence read-out; inhibition, % at 1 µM; 5,600 tested, 78% active;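 note: 0% = vehicle wells and 100% = reference inhibitor wells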
GDH-TPI counter-2: GDH-TPI inhibition counter-screen for FBA inhibitors; inhibition, % at 1 µM; GDH-TPI coupled enzyme counterscreen, fluorescence; 5,600 tested, 81% active; shares compounds with FBA Mtb inh; in the data active = inhibition above about 10%
Active calls of the source: *; · = no result given; + = active, no number. Rows were chosen to be rich in hits. Some 2.9% of all compounds tested hit in one or more screens of this group. Cut-off read from the data, not from the text of the source, unless noted: active = inhibition above about 27%; inactive = the rest.

SMILES | GDH-TPI counter-1 | FBA Mtb inh | FadD28 FP inh | Mtb hypoxia rep | Mtb BioA inh | Mtb FBA inh conf | GDH-TPI counter-2
COCC(=O)N1C[C@@H]2[C@H](c3ccccc31)[C@@H](CO)N2C(=O)c1ccncc1 | · | · | · | · | 3 | · | ·
Cn1c(=O)c2cc(NC(=O)Cc3ccccc3F)ccc2n1C/C=C/c1ccccc1 | 9 | 62* | 0 | · | -1 | + | +
Cc1cc(NC(=O)Cn2c(=O)oc3ccccc32)no1 | -3 | 1 | -3 | 7 | -1 | · | ·
COC(=O)C1=C(C)NC(=O)CC1c1cccc(Cl)c1Cl (stereo not given) | 6 | -1 | -4 | 10 | 0 | · | ·
c1coc(CNc2ncnc3sc4c(c23)CCCCC4)c1 | -10 | 1 | -5 | -7 | 4 | · | ·
CNc1oc(-c2ccc(C)cc2)nc1P(=O)(c1ccccc1)c1ccccc1 | 17 | -2 | -2 | -2 | · | · | ·
Oc1cccc(Nc2ncnc3ccccc23)c1 | 11 | 1 | 0 | -4 | · | · | ·
O=C1c2nc3cc(-c4ccco4)[nH]n3c(=O)c2CN1Cc1ccccc1 | -1 | 97* | 2 | 4 | 0 | 104* | 67*
CCCCn1c(NC(C)=O)c(C#N)c2nc3ccccc3nc21 | 11 | 59* | -2 | 10 | 1 | 96* | 77*
O=C1NC(Cc2ccccc2)C(=O)N2C1CC1c3ccccc3N(OOSc3ccccc3)C12 (stereo not given) | · | · | · | -2 | · | · | ·
CCNC(=O)C[C@H]1CC[C@H]2[C@@H](COc3ccc(NC(=O)c4ccccc4Cl)cc3C(=O)N2C)O1 | · | · | · | · | 0 | · | ·
CCOC(=O)C1C2COc3ccc(C)cc3C2N2C(=O)CN(Cc3ccco3)C(=O)[C@@]12C (stereo not given in full) | · | · | · | 9 | · | · | ·
O=C(O)c1ccccc1NC(=O)N1CCOCC1 | 3 | 32* | 0 | 3 | · | 112* | 90*
CC(C)C#Cc1ccc2c(c1)O[C@H](CN(C)Cc1cncnc1)[C@@H](C)CN([C@H](C)CO)S2(=O)=O | · | · | · | · | 2 | · | ·
Nc1nc(N)c2cc(Sc3cccc(C(F)(F)F)c3)ccc2n1 | 7 | 52* | -15 | · | 2 | + | 177*
O=C(CCCN1C(=O)c2cccc3cccc(c23)C1=O)NC1CCS(=O)(=O)C1 (stereo not given) | 9 | 40* | -2 | -2 | · | 56* | 57*
COc1ccc(-c2cc(C(=O)N3CCCC(C(F)(F)F)C3)c3ccccc3n2)cc1 (stereo not given) | 19 | 96* | -5 | 6 | 1 | -1 | -4
Cc1ccc(Cn2c(SCC(=O)NN=Cc3ccc(C)o3)nc3ccccc32)cc1 | · | · | · | -8 | · | · | ·
COc1cc(C=Nc2ccccc2C(=O)Nc2ccccc2)cc(OC)c1OC | 6 | 51* | -1 | 1 | · | + | +
CC(C)C#Cc1cnc2c(c1)C(=O)N([C@@H](C)CO)C[C@@H](C)[C@H](CN(C)C(=O)Nc1ccccc1)O2 | · | · | · | · | 1 | · | ·
COc1ccc(S(=O)(=O)Nc2ccccc2C(=O)Nc2nc(-c3ccc(F)cc3)cs2)cc1OC | 11 | 33* | 4 | 3 | · | 92* | 68*
COc1ccccc1-c1nc(-c2cccc(C)c2)no1 | 1 | 81* | -2 | · | 0 | 76* | 54*
COc1ccc2ccc(=O)oc2c1 | 16 | 68* | -3 | · | -2 | 88* | 82*
CCOC(=O)C1CCCN(C(=O)c2ccc(-c3ccc([N+](=O)[O-])cc3)o2)C1 (stereo not given) | 15 | -3 | -2 | 10 | · | · | ·
COc1ccc(/C=C2\OC(=O)c3c(OC)cccc32)cc1OC | 6 | 30* | 0 | 7 | 0 | 125* | 97*
SMILES | GDH-TPI counter-1 | FBA Mtb inh | FadD28 FP inh | Mtb hypoxia rep | Mtb BioA inh | Mtb FBA inh conf | GDH-TPI counter-2
C#CCOCCOCCOCCNc1nc(N2CCN(C(=O)CCCCCCCCCCNC(=O)[C@H](CCCCN)n3cc(C[C@@H](C)CC)nn3)CC2)nc(N2CCN(C(=O)CCCCCCCCCCNC(=O)[C@H](CCCN=C(N)N)n3cc(C[C@@H](C)CC)nn3)CC2)n1 | 11 | 3 | -16 | · | -2 | · | ·
COC(=O)CSc1nc2ccc(C)cc2[nH]1 | 7 | -2 | -2 | · | 1 | · | ·
CCOC(=O)CCSc1nc(C)c2cc(OC)ccc2n1 | 0 | 36* | -3 | 2 | -3 | 140* | 116*
CCOC1OC(C(=O)N2CCN(C)CC2)=CC(C)C1CCCO (stereo not given) | · | · | · | -4 | · | · | ·
COCCNC(=O)/C(C#N)=C/c1c(N2CCN(C)CC2)nc2c(C)cccn2c1=O | 16 | 81* | -2 | 5 | 1 | 96* | 84*
C/C=C/c1ccc([C@H]2[C@H]3CN(C(=O)Nc4cc(F)ccc4F)CCCCN3[C@H]2CO)cc1 | · | · | · | · | -3 | · | ·
Cc1cccn2c(=O)c3cc(C(=O)NCC4CCCO4)c(=N)n(CCc4ccccc4)c3nc12 (stereo not given) | -5 | 109* | 0 | 4 | 1 | 76* | 64*
COC(=O)c1ccc(/C=C/c2c(-c3ccc(OC)cc3)oc3ccc(N4CCOCC4)cc23)cc1 | 0 | 13 | 0 | · | -1 | · | ·
COc1ccccc1NC(=O)NNC(=O)c1ccc2ccccc2c1O | 6 | 32* | -1 | 10 | -1 | 143* | 113*
COc1cccc(C2c3[nH]c4ccccc4c3CCN2C(=O)Cn2cncn2)c1OC (stereo not given) | -5 | -1 | -1 | 4 | 11 | · | ·
Cn1c(=O)c2cc(NC(=O)NCc3ccc(F)cc3)ccc2n1C/C=C/c1ccccc1 | 2 | 60* | -3 | · | 0 | 26 | 25*
CC1C=C(C(=O)N2CCN(Cc3ccc4c(c3)OCO4)CC2)OC(OCCCCO)C1 (stereo not given) | · | · | · | -2 | · | · | ·
COCCC(=O)N1CCCC(C(=O)c2ccc3c4c(cccc24)CC3)C1 (stereo not given) | 4 | 8 | -1 | 2 | · | · | ·
COc1ccccc1-c1cnc2c(c1)C(=O)N([C@H](C)CO)C[C@@H](C)[C@@H](CN(C)C(C)=O)O2 | · | · | · | · | 2 | · | ·
Cc1c(O)c(CN(C)C)cc2c1oc(=O)c1ccccc12 | 20 | 1 | -3 | -1 | 0 | · | ·
Nc1ccc(-c2cc(-c3ccc(N)cc3)nc(-c3ccccc3)n2)cc1 | 18 | 39* | -1 | -3 | -5 | 54* | 28*
C[C@@H]1CN([C@H](C)CO)S(=O)(=O)c2ccc(-c3ccc(C#N)cc3)cc2O[C@@H]1CN(C)C(=O)CN(C)C | · | · | · | · | 1 | · | ·
CS(=O)(=O)Nc1ccccc1C(=O)O | 9 | 28* | 0 | 4 | -1 | 117* | 104*
O=C(Cc1ccccc1)NCC(=O)NN=Cc1ccc([N+](=O)[O-])s1 | · | · | · | 4 | · | · | ·
N#Cc1c(-c2cccs2)cc(-c2cccnc2)nc1N | 9 | 88* | 0 | 4 | · | 102* | 81*

Assay outcomes (PubChem BioAssay)
